“And” between values parts separate entries of the source, which are not always exact repeats. Identical values can stand only once. Inconclusive results are not listed. The source made the active and inactive calls. The call rests on the fitted dose curve; in most records, active means well fitted activation curve with a large enough effect; inconclusive means small, poorly fitted or top-dose-only effect; inactive means no such curve, though single readings can be large or run the other way.

The values below come from PubChem BioAssay (NCATS).
Potency means the concentration at half of the fitted maximal effect.

Cellular tumor antigen p53 (Homo sapiens), sequence (P04637 whole entry, looked up): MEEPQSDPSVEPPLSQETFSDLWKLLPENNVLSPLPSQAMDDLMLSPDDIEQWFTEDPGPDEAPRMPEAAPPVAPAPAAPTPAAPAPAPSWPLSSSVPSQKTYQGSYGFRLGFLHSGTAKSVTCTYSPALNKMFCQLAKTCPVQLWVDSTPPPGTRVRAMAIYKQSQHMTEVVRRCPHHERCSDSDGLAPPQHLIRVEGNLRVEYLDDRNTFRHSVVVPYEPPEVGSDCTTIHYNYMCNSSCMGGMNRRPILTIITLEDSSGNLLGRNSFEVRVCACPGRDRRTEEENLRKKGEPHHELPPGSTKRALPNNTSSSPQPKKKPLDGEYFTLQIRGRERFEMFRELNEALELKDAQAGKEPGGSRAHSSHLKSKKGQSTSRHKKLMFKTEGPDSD

The target in this experiment is Cellular tumor antigen p53 (Homo sapiens) (UniProt P04637). The experiment can be described thus: Primary qHTS for small molecule compounds that upregulate eGFP-tagged delta133p53alpha (in N-terminal) cells. (AID 2060322). Further: nearly all actives have a fitted effect of over 75% in size.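 On activation: series mostly up to about 56 µM; 0% = DMSO vehicle and 100% = reference activator.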 The following applies: NCI-H358 eGFP-delta133p53alpha fluorescence, 24 h; activation: stronger effect = higher value. The method, boiled down:
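NCI-H358 cells pre-induced 24 h with 10 ng/ml doxycycline to express N-terminal eGFP-delta133p53alpha, then dosed 24 h at 37C without doxycycline; fixed, Hoechst-stained, GFP intensity by laser scanning cytometry, normalized to DMSO (0%) and 57.5 uM 5-azacytidine (100%).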
`Oc1ccc(Cl)cc1`: the activation was -7.34% (inactive).

With `CCCCOC(=O)c1ccccc1C(=O)OCc1ccccc1`, the activation is -2.82% (inactive).

With `CC(C)c1c(CN(C)C(C)Cc2ccccc2)n(C)n(-c2ccccc2)c1=O` (stereo unspecified), the activation is -14.2% (inactive).

Regarding `C[C@@H]1CC2=CC(=O)CC[C@@H]2[C@H]2CC[C@@]3(C)[C@@H](CC[C@]3(C)O)[C@@H]21`, the activation is -3.35% (inactive).

On to `C[C@@H]1[C@@H](CC(C[C@H]2O[C@@H]3O[C@]4(C)CC[C@@H]5[C@H](C)CC[C@@H]([C@H]2C)[C@@]35OO4)C[S+](=O)([O-])c2ccc(COC(=O)N(C)C)cc2)O[C@@H]2O[C@]3(C)CC[C@H]4[C@H](C)CC[C@@H]1[C@@]24OO3` (stereo partly specified), for which the activation is 8.23% (inactive).

As to `CC(C)NCC(O)c1ccc([N+](=O)[O-])cc1` (stereo unspecified), the activation was 16.4% (inactive).

In the case of `C[C@]12COC(=O)C[C@@H]1CC[C@@H]1[C@H]2CC[C@@]2(C)[C@H]1CC[C@]2(C)O`, the activation was -15.3% (inactive).

Regarding `Clc1cccc(N2CCNCC2)c1`, the activation was 17.5% (inactive).

With `C=CCN1CC[C@]23CCCC[C@H]2[C@H]1Cc1ccc(O)cc13`, the activation is -6.69% (inactive).

On to `c1ccc(CCCN2CCN(CCOC(c3ccccc3)c3ccccc3)CC2)cc1`, for which the activation was 1.41% (inactive) and -30.2% (inactive).

Turning to `CCC(CC)(CNC(=O)CCCO)c1cccc(OC)c1`, the activation is 16.7% (inactive).

Turning to `CC1N=C(N)OC1c1ccccc1` (stereo unspecified), the activation was -17.5% (inactive).

Take `O=c1n(Cl)c(=O)n(Cl)c(=O)n1Cl`: the activation was 6.21% (inactive).

As to `CCC(=O)C(CCN(C)C)(c1ccccc1)c1ccccc1`, the Potency was 13.8 µM (active).

Consider `CCN(CCO)CCn1c(Cc2ccccc2)nc2c1c(=O)n(C)c(=O)n2C`, for which the activation was 16.7% (inactive).

As for `COP(=S)(OC)Oc1ccc(SC)c(C)c1`, the activation is -15.9% (inactive).

As to `NC1=NC(=O)C(c2ccccc2)O1` (stereo unspecified), the activation was 0.565% (inactive).

In the case of `CC(C)(C)NCC(O)c1cc(Cl)c(N)c(C(F)(F)F)c1` (stereo unspecified), the activation is -6.21% (inactive).

With `CC(=O)O[C@@]12CO[C@H]1C[C@H](O)[C@@]1(C)C(=O)[C@H](O)C3=C(C)[C@@H](O)C[C@@](O)([C@@H](OC(=O)c4ccccc4)[C@@H]21)C3(C)C`, the Potency is 30.6 µM (active).

In the case of `CN1CCC(O)(c2ccc(F)cc2)C(C(=O)c2ccc(F)cc2)C1` (stereo unspecified), the activation is -14.1% (inactive).

Take `COC1=CC(C)=C[C@@H](C)[C@@H](O)[C@@H](C)CC(C)=CC=C[C@H](OC)[C@H]([C@@H](C)[C@@H](O)[C@H](C)[C@@]2(O)C[C@@H](O)[C@H](C)[C@@H](C(C)C)O2)OC1=O`: the activation was 6.87% (inactive).

Regarding `CC(O)CN1CCN(CC(=O)[O-])CCN(CC(=O)[O-])CCN(CC(=O)[O-])CC1.[Gd+3]` (stereo unspecified), the activation was -12.6% (inactive).

`C[C@]12CC[C@@H]3c4ccc(OC(=O)N(CCCl)CCCl)cc4CC[C@H]3[C@@H]1CC[C@@H]2O`: the activation is 11.9% (inactive).

With `COc1cc(OC)c(OC)cc1C=O`, the activation is 5.76% (inactive).

On to `CCC(C)C(C)(COC(N)=O)COC(N)=O` (stereo unspecified), for which the activation was 8.37% (inactive).

As for `C=C1CC[C@@]2(O)[C@H]3Cc4ccc(O)c5c4[C@@]2(CCN3CC2CC2)[C@H]1O5`, the activation was 6.21% (inactive).

Consider `C[C@]12Cc3cn[nH]c3C[C@@H]1CC[C@@H]1[C@H]2CC[C@@]2(C)[C@H]1CC[C@]2(C)O`, for which the activation is -11.9% (inactive).

For `CC[C@H]1C=CC=CC[C@@H](C)[C@H](O)[C@@](C)(O)C(=O)[C@@H](C)[C@H](O)[C@@H](C)C(=O)[C@@H](C)[C@H](O)[C@@H](C)C=CC(=O)O[C@@H]2[C@@H](C)[C@H](CC1)O[C@]1(CC[C@H](C)[C@H](C[C@@H](C)O)O1)[C@H]2C`, the activation was 11.3% (inactive).

On to `N#Cc1nn(-c2c(Cl)cc(C(F)(F)F)cc2Cl)c(N)c1S(=O)C(F)(F)F` (stereo unspecified), for which the activation is -2.51% (inactive).

Regarding `CCC(C(N)=O)N1CCCC1=O` (stereo unspecified), the activation was -3.35% (inactive).

Take `O=[N+]([O-])c1ncc[nH]1`: the activation is 15.2% (inactive).

In the case of `CO/C=C(/C(=O)OC)c1ccccc1Oc1cc(Oc2ccccc2C#N)ncn1`, the activation was -36.8% (inactive).

On to `CCCC1CCCCN1` (stereo unspecified), for which the activation is -16.4% (inactive).

As for `C=CC[C@]1(O)CC[C@H]2[C@@H]3CCC4=CC(=O)CCC4=C3C=C[C@@]21C`, the activation is -4.18% (inactive).

Take `CN1CCN(C(=O)O[C@H]2c3nccnc3C(=O)N2c2ccc(Cl)cn2)CC1`: the activation was 11.9% (inactive) and -19.6% (inactive).

Turning to `CC(CC(C(N)=O)(c1ccccc1)c1ccccc1)N(C)C` (stereo unspecified), the activation is -9.6% (inactive).
